The values below come from ChEMBL document CHEMBL4513146, “CO-ADD screening of Karazin Kharkiv National University (Ukraine) compounds”.

Measured potencies and affinities stand elsewhere.

For the assay, the system named is Staphylococcus aureus. Conditions: Concentration 32 ug.mL-1;; ASSAY_TEST Inhibition of Bacterial Growth; detection method Absorption (OD600); MEDIA CAMHB; plate type 384well; NBS; CORNING #3640; time 18 hr.
Broadly, the Inhibition is the drop in the measured response relative to a control, in per cent. With `COc1ccc(-c2cc3c4nn(CC(=O)Nc5ccccc5)c(=O)n4ccn3n2)cc1`, the Inhibition amounted to 3.97%.

`O=C(Cn1nc2ccc(SCc3ccc(Cl)cc3)nn2c1=O)NCc1ccccc1`: the Inhibition was determined as 7.82%.

In the case of `Cc1nnc2c(=O)n(CC(=O)Nc3ccc(F)cc3F)c3ccccc3n12`, the Inhibition worked out at 10.56%.

As to `Cc1ccc(C)c(CSc2nnc3c(=O)n(-c4ccc(F)c(F)c4)ccn23)c1`, the Inhibition came to 21.94%.

As for `O=c1c2nn(Cc3cccc([N+](=O)[O-])c3)c(=O)n2ccn1-c1ccccc1`, the Inhibition is listed as -0.55%.

`CC(C)c1ccc(NC(=O)Cn2nc3ccc(SCc4ccc(Cl)cc4)nn3c2=O)cc1`: the Inhibition was 4.11%.

Regarding `COc1ccc(-c2cc3c4nn(CC(=O)Nc5ccc(C)cc5)c(=O)n4ccn3n2)cc1`, the Inhibition is -0.62%.

For `CCc1nnc2c(=O)n(CC(=O)Nc3cccc(C#N)c3)c3ccccc3n12`, the Inhibition is recorded as 13.48%.

As to `CC(C)(C)OC(=O)N1CCC(NC(=O)CCc2nnc3ccc(-c4ccccc4)nn23)CC1`, the Inhibition stood at 1.31%.

For `COc1ccc(NC(=O)C(C)Sc2nnc3c(=O)n(-c4cccc(OC)c4)ccn23)cc1` (centres undefined), the Inhibition came out at 6.45%.

On to `Cc1ccc(NC(=O)Cn2nc3c4cc(-c5ccc(C)c(C)c5)nn4ccn3c2=O)cc1`, for which the Inhibition is recorded as 7.11%.

Turning to `O=c1c2sccc2n2c(=O)n(Cc3cccc(Cl)c3)nc2n1Cc1cccs1`, the Inhibition is on record as 18.24%.

On to `Cc1cc(C)cc(N(Cc2ccc(F)cc2)S(=O)(=O)c2cccn3c(C)nnc23)c1`, for which the Inhibition is listed as -7.01%.

Regarding `Cc1ccccc1Nc1cc(C)n2c(=O)n(CCc3ccccc3)nc2n1`, the Inhibition is recorded as -11.65%.
